Bioassay records as filed in PubChem.
HCMV inh: inhibitors of human cytomegalovirus; HFF cells, HCMV-luciferase reporter, 72 h; active compounds read low; AID 1259415; 4.5% of 410,000 active; activity change, negative = inhibition, % at 57.5 µM; in the data active = activity change below about -60%; inconclusive = no clear call, values can overlap the other calls; inactive = above about -39%
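Human foreskin fibroblasts infected with luciferase-reporter HCMV at MOI 1 PFU/cell, compounds at two doses. Luciferase measured 72 h post infection; normalized to buffer-only basal and Salinomycin (10uM) controls.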
Vaccinia mCherry: vaccinia inhibition (mCherry reporter); 0.63% of 310,000 active; Potency, µM (titrated, usually from 36.5 µM), for the others: at the highest dose activity change, negative = inhibition, actives largely listed as inhibitors; Vaccinia virus mCherry reporter infection, fluorescence; calls by dose curve; tested in A549 cells; also: potency is read from the fitted curve at half-maximal effect; nearly all actives have a fitted effect of over 35% in size
VACV Venus inh: vaccinia inhibition (Venus reporter); Vaccinia virus Venus reporter expression, fluorescence; Potency, µM (doses to about 36.5 µM), for the others: at the top dose activity change, negative = inhibition, hits mostly inhibitors; 0.46% of 330,000 active; calls by dose curve; tested in A549 cells; also: potency is read from the fitted curve at half-maximal effect; nearly all actives have a fitted effect of over 30% in size
TbPYK inhibitor: T. brucei pyruvate kinase inhibition | 0.12% of 410,000 active | TbPYK enzyme, Kinase-Glo Plus ATP luminescence, 45 min | Q57TT1 | Potency, µM (series often up to 76.8 µM), for the others: at the top dose activity, negative = inhibition, actives largely listed as inhibitors; also: potency is read from the fitted curve at half-maximal effect; nearly all actives have a fitted effect of over 50% in size
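Luminescence from Kinase-Glo Plus, added after a 45-minute room-temperature reaction, served as the end-point read-out. The enzyme and substrate were preincubated with compound before ADP (130 uM final) initiated turnover. Concentration-effect curves came from normalized qHTS data.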
LmPK inhibitor: LmPK (Leishmania mexicana) enzyme inhibition; Potency, µM (highest dose often 57.5 µM), without a hit: at the top dose activity change, negative = inhibition, usual class: inhibitors; 0.37% of 290,000 active; Q27686; purified LmPK, Kinase-Glo ATP luminescence, 1 h; also: potency is read from the fitted curve at half-maximal effect
Target sequence (Q27686 whole entry, looked up): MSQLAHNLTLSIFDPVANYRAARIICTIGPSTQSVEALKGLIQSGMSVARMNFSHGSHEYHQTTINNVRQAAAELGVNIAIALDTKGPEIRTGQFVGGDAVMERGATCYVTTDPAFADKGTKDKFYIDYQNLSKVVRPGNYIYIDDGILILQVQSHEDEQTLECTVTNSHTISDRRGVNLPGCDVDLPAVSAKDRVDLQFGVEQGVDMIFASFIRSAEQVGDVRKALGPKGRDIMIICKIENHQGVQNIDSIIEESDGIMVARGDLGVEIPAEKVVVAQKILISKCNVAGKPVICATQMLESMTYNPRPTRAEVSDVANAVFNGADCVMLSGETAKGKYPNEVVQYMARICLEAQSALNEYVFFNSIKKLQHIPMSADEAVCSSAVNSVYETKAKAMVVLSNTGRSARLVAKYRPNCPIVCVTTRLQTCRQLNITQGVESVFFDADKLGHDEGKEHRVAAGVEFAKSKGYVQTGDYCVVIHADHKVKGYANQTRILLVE
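Pyruvate kinase activity monitored as ATP production (luciferase luminescence). Conditions: 0.1 nM enzyme, 0.5 mM PEP, 0.1 mM ADP, 1 h, RT; normalized against uninhibited and no-enzyme wells.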
Numbers without * were called inactive; i = inactive; ? = inconclusive; . = not tested or not shown; [ ] = dose if it differs, or a comment. Sampled rows, rich in hits. Any-hit rate of the full collection: about 5%. Unless noted, calls follow the shape of the dose curve; as a rule, active = well fitted curve in the direction sought with a large enough effect; inconclusive = small, poorly fitted or top-dose-only effect, or another doubt; inactive = no such curve, though single readings can be large; an effect the other way counts as inactive or inconclusive. % is scaled to controls: 0 for no effect and ±100 for the full control effect.

SMILES	HCMV inh	Vaccinia mCherry	VACV Venus inh	TbPYK inhibitor	LmPK inhibitor
COc1ccc(C)cc1N=Nc1ccc(O)c2ncccc12	-100*	.	.	-26%	-1%
CCOC(=O)Nc1nc(-c2ccccc2)c(C(=O)c2ccc(Cl)cc2)s1	-67*	.	?	-8%	0%
O=S1(=O)CCN(C2CCCCCC2)CC1	-22	i	-17%	-7%	.
O=C1NC(Cc2ccc(O)cc2)c2nc3cc(Cl)ccc3c(=O)n2-c2cc3ccccc3cc21 (stereo unspecified)	-100*	?	?	-2%	.
CC(O)(c1cccc(F)c1)c1nc(-c2ccc3ccccc3c2)cs1 (stereo unspecified)	-14	i	3%	0%	.
CN1/C(=C\C(=O)Nc2ccc(Cl)cc2)C(C)(C)c2ccccc21	?	-10%	-18%	-11%	4%
CN(C)CCCNC(=O)CCC1CCCCC1	-107*	.	-3%	3%	2%
Cc1ccc(N(C(=O)CNC(=O)c2cccs2)C(C(=O)NC2CCCC2)c2ccncc2)cc1 (stereo unspecified)	7	5%	5%	0%	-3%
Cc1ccc(C)c(NC(=O)C(NS(=O)(=O)c2ccc3c(c2)CCC(=O)N3)c2ccccc2)c1 (stereo unspecified)	22	-15%	3%	1%	.
COC(=O)C1CN(C(=O)COc2ccc(Cl)cc2C)c2ccccc2O1 (stereo unspecified)	-61*	-16%	-9%	5%	-8%
O=C(Cn1nnc(-c2ccc(F)cc2)n1)Nc1cccc(S(=O)(=O)N2CCCC2)c1	-60*	.	.	-3%	.
CC1Sc2ccc(S(=O)(=O)CCC(=O)N3CCN(c4ccccc4)CC3)cc2NC1=O (stereo unspecified)	?	?	-15%	1%	0%
CC(=O)CC(C)(C)Nc1nc2ccc([N+](=O)[O-])cc2o1	30	-4%	-14%	-3%	0%
CC(=O)c1cn(CC(=O)Nc2ccccc2C)c2ccccc12	-68*	.	?	-12%	-4%
CCN(CC)C(=O)c1ccc(-c2nnc(Nc3ccc(C(=O)NC)cc3)c3ccccc23)cc1	-22	.	.	1%	1%
CC1=C(C(=O)Nc2ccc(C)cc2C)C(c2ccc(C(=O)O)cc2)n2nc(SCc3ccccc3)nc2N1 (stereo unspecified)	-6	0%	-2%	4%	.
COc1ccc(S(=O)(=O)NCCc2sc3nc(-c4ccc(C)cc4)nn3c2C)cc1C	-94*	-6%[7.34 µM]	-4%[7.34 µM]	-7%	.
COc1ccc(-c2coc3c(C(=O)NCc4ccc(OC)c(OC)c4)cccc23)c(C)c1	-75*	-2%	-24%	3%	.
C#CCN(C[C@@H]1[C@@H](OC(=O)NC2CCCC2)[C@@H](OC(=O)NC2CCCC2)Cn2c(=O)ccc(=O)n21)S(=O)(=O)c1ccc(C)cc1	-101*	?	7.9µM*	-7%	.
Cc1ccc(-n2c(SCC(=O)Nc3cc(C)on3)nc3c([nH]c4ccccc43)c2=O)cc1	-70*	-11%	-6%	-8%	0%
CCCNC(=O)c1oc2ccc3c(c2c1C)C(=O)CC(C)(C)O3	9	.	.	3%	4%
Cc1ccc(NC(=O)c2cc3c(Cl)nc4ccc(C)cc4c3s2)c(Cl)c1	-8	-20%	-26%	-1%	.
COc1ccc(N2Cc3ccccc3C2=NC(=O)c2cccc([N+](=O)[O-])c2)cc1	-29	-22%	-5%	-10%	-11%
CCOc1cc(/C=N/n2cnnc2)ccc1OC(=O)c1cccc([N+](=O)[O-])c1	-8	-26%	-16%	7%	0%
c1ccc(CCNc2nc3ccccc3n3nnnc23)cc1	1	-14%	7%	2%	-3%
SMILES	HCMV inh	Vaccinia mCherry	VACV Venus inh	TbPYK inhibitor	LmPK inhibitor
Clc1nc(-c2cccnc2)nc2scc(-c3ccccc3)c12	?	.	.	1%	-4%
Cc1nnc(SCC(=O)Nc2ccc(S(=O)(=O)N3CCCCC3)cc2)s1	-65*	0%	39%	-12%	-7%
CCN(Cc1ccccc1)C(=O)COC(=O)c1c(C)nsc1NC	-66*	.	.	2%	.
CS(=O)(=O)c1ccc(-n2c(=O)n(Cc3ccccc3)c(=O)c3[nH]cnc32)cc1	-10	.	.	1%	1%
Cc1nn(-c2ccccc2)c(N2CCCC2)c1/C=N/NC(=O)C1CC1	-61*	-12%	2%	-5%	6%
COc1ccc(-c2cc3nc(NCCCN(C)C)n(C)c(=O)c3s2)c(C)c1	-19	-12%	-12%	5%	.
O=C(NCc1nc(-c2ccc(Cl)cc2)no1)c1ccco1	-22	6%	20%	-1%	-7%
CCc1nnc(NC(=O)c2ccc(S(=O)(=O)N(CC(C)C)CC(C)C)cc2)o1	-9	-14%	?	-5%	1%
CC(C)N(Cc1nccn1C)C(=O)c1cc(COc2ccc(F)cc2Cl)on1	-97*	-4%	-16%	-4%	1%
COc1cccc(NC(=O)C2CCN(S(=O)(=O)c3ccc(N4CCCC4=O)cc3)CC2)c1	0	i	?	1%	.
C[C@@H]1CCCCO[C@H](CN(C)C(=O)Nc2ccc3c(c2)OCO3)[C@@H](C)CN([C@H](C)CO)C(=O)c2cc(NS(=O)(=O)c3ccc(F)cc3)ccc2O1	-35	-28%	?	-1%	.
Cc1cc(=O)oc2cc(OC(C(=O)O)c3ccccc3)ccc12 (stereo unspecified)	-27	-12%	-12%	3%	-7%
COC(=O)c1ccccc1NC(=O)CN1C(=O)COc2ccc(Cl)cc21	-3	-16%	-7%	2%	.
O=C(Nc1ccccc1Cl)N1CCCN(c2nc(-c3ccccc3)ns2)CC1	?	.	.	4%	-1%
CN(C)c1ccc(C(=O)/C=C/c2cccnc2)cc1	-67*	.	.	3%	-1%
Cc1cc(C2CCCCC2)n(O)c(=O)c1	-78*	4.5µM*	?	-4%	.
COc1ccc2nc(SC(C)C(=O)NC3(C#N)CCCCC3)[nH]c2c1 (stereo unspecified)	-17	.	.	1%	.
Oc1c(C(Nc2ccccn2)c2ccccn2)ccc2cccnc12 (stereo unspecified)	-85*	?	10µM*	50%	0%
CCC(Sc1nc(C)cc(C)n1)C(=O)NC1=NN=C(c2ccc(C)cc2)CS1 (stereo unspecified)	-106*	?	?	8%	1%
CC1(C)CC(=O)C(C2C3=C(CC(C)(C)CC3=O)Oc3ccccc32)C(=O)C1 (stereo unspecified)	0	?	-22%	-14%	3%
O=C(COc1ccc(Cl)cc1Cl)c1ccc[nH]1	-20	.	.	-2%	-6%
CC(=NCC1CCCO1)C1=C(O)CC(C)(C)CC1=O (stereo unspecified)	-62*	-12%	7%	-9%	-10%
Cc1nn(C(=O)c2c(-c3ccccc3)noc2C)c(C)c1N=Nc1cc(C(F)(F)F)cc(C(F)(F)F)c1	-12	i	-15%	-2%	-3%
Cc1ccc(/C=N/Nc2ccc3ccccc3n2)o1	-79*	?	?	-9%	?
Cc1ccc(CNC(=O)c2cc(Sc3ccc(F)cc3F)nc3ccccc23)cc1	-66*	-15%	-15%	1%	.
